According to PubChem BioAssay (Tox21):
Records with an inconclusive call do not appear. Entries that show only a call come without a potency. Unmarked numbers belong to inactive results. Active and inactive are the calls of the source. The call rests on the fitted dose curve.

experiment: p53 small molecule agonists, cell-based qHTS assay with rat liver microsomes (AID 1963578); conditions: HCT-116 p53RE-bla, beta-lactamase ratio, 16 h; series mostly up to 66 µM
Description: U.S. Tox21 Program National Center for Advancing Translational Sciences [NCATS] Division of Preclinical Innovation [DPI] U.S. Environmental Protection Agency [EPA] National Institutes of Environmental Health Sciences [NIEHS] National Toxicology Program [NTP] U.S. Food and Drug Administration [FDA] Tox21 Assay Overview: p53, a tumor suppressor protein, is activated following cellular insult, including DNA damage and other cellular stresses. The activation of p53 regulates cell fate by inducing DNA repair, cell cycle arrest, apoptosis, or cellular senescence. The activation of p53, therefore, is a good indicator of DNA damage and other cellular stresses. […] The activation of the reporter gene under culture conditions can be detected by fluorescence intensity. This cell line was used to screen the Tox21 10K compound library in the condition of presence of rat liver microsomes and to identify agonists that activate the p53 signaling pathway after in vitro metabolic activation (Ooka et al., Archive of Toxicology 96:1975-1987, 2022).
Tox21 Assay Protocol Summary: The p53RE-bla cells were dispensed at 4,000cells/3ul/well in 1536-well black-clear bottom plates. After the assay plates were incubated at 37 C, 5% CO2 incubator for 5 hours, 23 nL of compounds dissolved in DMSO, positive controls or DMSO only was transferred to the assay plate. Following compound addition, 3 uL of rat liver microsomes (Molecular Toxicology, Boone, NC) at final concentration of 0.5 mg/mL and 1uL of Beta-Nicotinamide adenine dinucleotide 2-phosphate (NADPH) at final concentration of 0.5 mg/mL were transferred to the assay plate. The plates were incubated at 37 C for 16 hours. 1 uL of LiveBLAzer detection mixture was added to each well and the plates were incubated at room temperature in the dark for 2 h.

Structure (SMILES)	Potency	activation
C=CN1CCCCCC1=O	inactive	
O=C1c2ccccc2C(=O)C1c1ccc2ccccc2n1	inactive	
O=C1OC(OC(=O)c2cccnc2Nc2cccc(C(F)(F)F)c2)c2ccccc21 (stereo not given)	inactive	
CCN(CCC#N)c1ccc(N=Nc2ccc([N+](=O)[O-])cc2)cc1	inactive	
COC(=O)CCCCC(CCSS/C(CCO)=C(\C)N(C=O)Cc1cnc(C)nc1N)SC(C)=O (stereo not given)	inactive	
CC(=O)C=O	inactive	
Cc1c(C)c2c(c(C)c1OC(=O)CCC(=O)OCCO)CC[C@@](C)(CCC[C@H](C)CCC[C@H](C)CCCC(C)C)O2	inactive	
CC(C(=O)O)c1ccc(C(=O)c2ccccc2)s1 (stereo not given)	inactive	
CCC(CO)(CO)COCC(CC)(CO)CO	inactive	
CCCCCCCCSCc1cc(C)c(O)c(CSCCCCCCCC)c1	inactive	
N=C1C=CC(=C(c2ccc(N)cc2)c2ccc(N)cc2)C=C1	inactive	
Cc1occc1C(=O)Nc1ccc(C(=O)N2CCC(F)(F)/C(=C\C(=O)N3CCC(N4CCCCC4)CC3)c3ccccc32)cc1	inactive	
CCOC(=O)[C@H](CCc1ccccc1)N[C@@H](C)C(=O)N1CCC[C@H]1C(=O)O	inactive	
Oc1cccc2[nH]ccc12	inactive	
Cc1ccc(C)c(N)c1	inactive	
CCCCCCCCCCCCCCCCCCN(C)C	inactive	
O=C(OOC(=O)c1ccccc1)c1ccccc1	inactive	
OCC(CBr)(CBr)CBr	inactive	
Oc1ccc2c(c1)OCO2	inactive	
O=C(O)CNCC(=O)O		0.304% [at 5.99 µM]

Structure (SMILES)	Potency	activation
CCC(=O)Oc1ccc2c(c1)CC[C@@H]1[C@@H]2CC[C@@]2(C)[C@H]1C[C@@H](OC(=O)CC)[C@@H]2OC(=O)CC	inactive	
CC1(C)CC(N)CC(C)(C)N1	inactive	
CN(C)CCN(C)CCN(C)C	inactive	
Cc1cc(O)c(C)c(C)c1O	inactive	
Cc1cccn2c(=O)c(-c3nnn[nH]3)cnc12		0.054% [at 13.6 µM]
c1ccc(C[P+](c2ccccc2)(c2ccccc2)c2ccccc2)cc1	inactive	
CCC(=O)CC(C)CC (stereo not given)		-2.6% [at 0.249 µM]
Cc1ccccc1N1CCN(CCc2nnc3n2CCCC3)CC1	inactive	
CC(C)(C)c1cc(CCC(=O)NCCCCCCNC(=O)CCc2cc(C(C)(C)C)c(O)c(C(C)(C)C)c2)cc(C(C)(C)C)c1O	inactive	
CCOC(=O)CCCCCCCCC(=O)OCC	inactive	
CCN(CC)C(=O)Nc1ccc(OCC(O)CNC(C)(C)C)c(C(C)=O)c1 (stereo not given)	inactive	
CCC(=O)O[C@]1(C(=O)SCF)[C@H](C)C[C@H]2[C@@H]3C[C@H](F)C4=CC(=O)C=C[C@]4(C)[C@@]3(F)[C@@H](O)C[C@@]21C	inactive	
OCCCCCCO	inactive	
NC(=O)c1ccncc1	inactive	
NC(=O)N1c2ccccc2CC(=O)c2ccccc21	inactive	
c1ccc(COCc2ccccc2)cc1	inactive	
CCn1c2ccccc2c2cc([N+](=O)[O-])ccc21	inactive	
Cc1ccccc1N1C(=O)c2cc(S(N)(=O)=O)c(Cl)cc2NC1C (stereo not given)	inactive	
CCCCCCCCCC=O	inactive	
CC(C)=CCCC(C)C=O (stereo not given)	inactive	
